Test [1] in a line: qHTS assay to identify small molecule antagonists of the glucocorticoid receptor (GR) signaling pathway - cell viability counter screen (AID 720693). Also: nearly all actives have a fitted effect of over 55% in size. On the technique in general: qHTS replaces the single test concentration by a dilution series.
A short description of test [2]: qHTS assay for identifying genotoxic compounds that show differential cytotoxicity against isogenic chicken DT40 cell lines with known DNA damage response pathways - wild type cell line (AID 743012). Also: nearly all actives have a fitted effect of over 60% in size. Also: potency is read from the fitted curve at half-maximal effect. The method in brief: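 Viability of DNA repair-proficient chicken DT40 cells was assessed by CellTiter-Glo luminescence following 40 h compound exposure at 37 C/5% CO2.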

A short description of test [3]: qHTS assay for identifying genotoxic compounds that show differential cytotoxicity against isogenic chicken DT40 cell lines with known DNA damage response pathways - Rad54/Ku70 mutant cell line (AID 743015). Also: nearly all actives have a fitted effect of over 60% in size.
Test [4] in a line: qHTS assay to identify small molecule antagonists of the androgen receptor (AR) signaling pathway - cell viability counter screen (AID 743033; also: nearly all actives have a fitted effect of over 45% in size).
Test [5] can be described thus: qHTS assay to identify small molecule antagonists of the androgen receptor (AR) signaling pathway using the MDA cell line - cell viability counter screen (AID 743041; also: nearly all actives have a fitted effect of over 45% in size). The method in brief: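 Using the breast carcinoma line MDA-kb2 AR-luc, test chemicals were co-incubated with R1881 for 16 h; CellTiter-Fluor reagent, added at 15.5 h, provided a fluorescence measure of live cells.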

Test [6] in a line: qHTS assay to identify small molecule antagonists of the thyroid receptor (TR) signaling pathway - cell viability counter screen (AID 743064). Also: nearly all actives have a fitted effect of over 50% in size. The method, boiled down: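 Counter screen for cytotoxicity: compound plus T3 (1 nM final) on GH3.TRE-Luc cells, 23.5 h at 37 °C, then fluorescence viability readout with CellTiter-Fluor.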
Test [7] can be described thus: qHTS assay to identify small molecule antagonists of the thyroid receptor (TR) signaling pathway (AID 743065). Also: series mostly up to about 70 µM; nearly all actives have a fitted effect of over 55% in size. The method, boiled down: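 Antagonism measured as loss of luciferase signal in GH3 cells stably carrying a TRE-luciferase reporter, co-treated with compound and T3 (1 nM final) for 23.5 h at 37 C. Viability was read in the same well by CellTiter-Fluor.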
In test [8] the test system is thyroid hormone receptor (rat, GH3 cells). Briefly: qHTS assay to identify small molecule agonists of the thyroid receptor (TR) signaling pathway (AID 743066; calls by dose curve).
In test [9] the target is Estrogen receptor (Homo sapiens) (UniProt P03372). Briefly: qHTS assay to identify small molecule antagonists of the estrogen receptor alpha (ER-alpha) signaling pathway (AID 743069; active = well fitted curve in the direction sought with a large enough effect in the signal ratio in the repeat runs, not every such curve was filed as active; the % refers to the signal ratio). The method in brief:
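Fluorescence intensity from a beta-lactamase FRET substrate served as the read-out. Cells: HEK293 with stably integrated ER-alpha-UAS-bla reporter. Agonist 17beta-estradiol was co-added with compounds; incubation 18 hr at 37C, substrate 2 hr at room temperature.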

Test [10] is described as follows: qHTS assay to identify small molecule antagonists of the estrogen receptor alpha (ER-alpha) signaling pathway - cell viability counter screen (AID 743074; calls by dose curve; also: nearly all actives have a fitted effect of over 45% in size).
For test [11], the target named is Estrogen receptor (Homo sapiens) (UniProt P03372). Put plainly: qHTS assay to identify small molecule agonists of the estrogen receptor alpha (ER-alpha) signaling pathway (AID 743075; calls by dose curve).
The target is the same in test [12]. Briefly: qHTS assay to identify small molecule agonists of the estrogen receptor alpha (ER-alpha) signaling pathway using the BG1 cell line (AID 743079). Also: nearly all actives have a fitted effect of over 20% in size. Also: potency is read from the fitted curve at half-maximal effect.
A short description of test [13]: qHTS assay to identify small molecule antagonists of the estrogen receptor alpha (ER-alpha) signaling pathway using the BG1 cell line (AID 743080; calls by dose curve;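 also: BG1 cells stimulated with 17beta-estradiol alongside compound; series mostly up to about 70 µM; nearly all actives have a fitted effect of over 25% in size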). The method, boiled down:
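After 5 days in phenol-red-free 10% charcoal-stripped FBS medium, BG1-Luc-4E2 cells were seeded, left 24 h at 37 C, co-treated with compounds and 17beta-estradiol for 21.5 h, then assayed for viability and luciferase.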

Test [14] is described as follows: qHTS assay to identify small molecule antagonists of the estrogen receptor alpha (ER-alpha) signaling pathway using the BG1 cell line - cell viability counter screen (AID 743081).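 Also: compound given together with 17beta-estradiol as the ER stimulus; series mostly up to about 70 µM; nearly all actives have a fitted effect of over 45% in size.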
Another test deals with Aromatase (Homo sapiens) (UniProt P11511). Briefly: qHTS assay to identify aromatase inhibitors (AID 743083). Also: series mostly up to about 70 µM; nearly all actives have a fitted effect of over 55% in size.
Test [15] in a line: qHTS assay to identify aromatase inhibitors - cell viability counter screen (AID 743084).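 Also: cells stimulated with testosterone during compound exposure; nearly all actives have a fitted effect of over 55% in size.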
The nature of test [16]: qHTS assay for identifying genotoxic compounds that show differential cytotoxicity against isogenic chicken DT40 cell lines with known DNA damage response pathways - Rev3 mutant cell line (AID 743014). Also: nearly all actives have a fitted effect of over 55% in size. Also: potency is read from the fitted curve at half-maximal effect.
Test [17] has as its target Androgen receptor (Homo sapiens) (UniProt P10275). Briefly: qHTS assay to identify small molecule agonists of the androgen receptor (AR) signaling pathway (AID 743036; active = well fitted activation curve with a large enough effect in the signal ratio in the repeat runs, with a control signal flat, not every such curve was filed as active; the % refers to the signal ratio). The method in brief: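 In this Tox21 qHTS, 2,000 HEK293 AR-bla cells per well were incubated with compounds for 16 h at 37C and 5% CO2. Fluorescence intensity was recorded 2 h after adding LiveBLAzer B/G FRET substrate at room temperature.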

The target is the same in test [18]. Briefly: qHTS assay to identify small molecule agonists of the androgen receptor (AR) signaling pathway using the MDA cell line (AID 743040; also: nearly all actives have a fitted effect of over 20% in size). The method in brief:
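Stable MMTV-luciferase reporter in MDA-kb2 cells; note the promoter carries GR as well as AR response elements. 16 h compound treatment, 37C, 0% CO2; ONE-Glo luminescence endpoint.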

The structures appear in SMILES notation. A number with no mark means an inactive call. Records with an inconclusive call do not appear. Activity calls are given as the source filed them. Unless noted, calls follow the shape of the dose curve; as a rule, active = well fitted curve in the direction sought with a large enough effect in the repeat runs; inconclusive = weak or mixed curves; inactive = no such curve, though single readings can be large; an effect the other way counts as inactive or inconclusive.
% is scaled to controls: 0 for no effect and ±100 for the full control effect.

Sequence of Estrogen receptor (Homo sapiens) (P03372 whole entry, looked up): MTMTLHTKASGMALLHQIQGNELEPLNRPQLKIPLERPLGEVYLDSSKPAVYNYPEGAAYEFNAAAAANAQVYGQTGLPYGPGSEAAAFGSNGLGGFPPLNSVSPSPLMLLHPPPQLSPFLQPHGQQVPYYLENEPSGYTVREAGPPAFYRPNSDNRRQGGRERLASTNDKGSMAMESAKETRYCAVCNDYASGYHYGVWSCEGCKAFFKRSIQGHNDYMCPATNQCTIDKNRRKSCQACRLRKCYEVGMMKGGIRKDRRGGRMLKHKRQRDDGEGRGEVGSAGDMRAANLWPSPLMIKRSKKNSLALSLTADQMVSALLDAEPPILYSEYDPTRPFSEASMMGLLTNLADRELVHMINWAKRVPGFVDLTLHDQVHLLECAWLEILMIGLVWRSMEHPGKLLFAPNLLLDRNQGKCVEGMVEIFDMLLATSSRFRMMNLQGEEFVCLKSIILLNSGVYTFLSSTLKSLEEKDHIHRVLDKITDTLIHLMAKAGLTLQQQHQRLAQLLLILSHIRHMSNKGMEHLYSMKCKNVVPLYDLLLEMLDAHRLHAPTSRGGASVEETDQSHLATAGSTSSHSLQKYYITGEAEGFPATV
Sequence of Aromatase (Homo sapiens) (P11511 whole entry, looked up): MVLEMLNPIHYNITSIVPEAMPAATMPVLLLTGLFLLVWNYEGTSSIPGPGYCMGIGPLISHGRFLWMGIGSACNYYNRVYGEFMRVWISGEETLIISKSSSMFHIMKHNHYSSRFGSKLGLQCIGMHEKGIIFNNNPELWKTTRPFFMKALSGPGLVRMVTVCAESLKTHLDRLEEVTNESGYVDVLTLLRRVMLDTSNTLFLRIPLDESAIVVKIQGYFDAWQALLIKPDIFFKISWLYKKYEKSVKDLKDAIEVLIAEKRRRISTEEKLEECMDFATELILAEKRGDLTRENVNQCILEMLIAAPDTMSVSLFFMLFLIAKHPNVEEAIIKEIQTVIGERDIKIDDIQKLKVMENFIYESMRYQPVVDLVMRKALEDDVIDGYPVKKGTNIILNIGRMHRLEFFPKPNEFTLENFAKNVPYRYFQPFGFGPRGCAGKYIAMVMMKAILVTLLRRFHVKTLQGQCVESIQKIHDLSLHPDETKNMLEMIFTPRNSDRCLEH
Sequence of Androgen receptor (Homo sapiens) (P10275 whole entry, looked up): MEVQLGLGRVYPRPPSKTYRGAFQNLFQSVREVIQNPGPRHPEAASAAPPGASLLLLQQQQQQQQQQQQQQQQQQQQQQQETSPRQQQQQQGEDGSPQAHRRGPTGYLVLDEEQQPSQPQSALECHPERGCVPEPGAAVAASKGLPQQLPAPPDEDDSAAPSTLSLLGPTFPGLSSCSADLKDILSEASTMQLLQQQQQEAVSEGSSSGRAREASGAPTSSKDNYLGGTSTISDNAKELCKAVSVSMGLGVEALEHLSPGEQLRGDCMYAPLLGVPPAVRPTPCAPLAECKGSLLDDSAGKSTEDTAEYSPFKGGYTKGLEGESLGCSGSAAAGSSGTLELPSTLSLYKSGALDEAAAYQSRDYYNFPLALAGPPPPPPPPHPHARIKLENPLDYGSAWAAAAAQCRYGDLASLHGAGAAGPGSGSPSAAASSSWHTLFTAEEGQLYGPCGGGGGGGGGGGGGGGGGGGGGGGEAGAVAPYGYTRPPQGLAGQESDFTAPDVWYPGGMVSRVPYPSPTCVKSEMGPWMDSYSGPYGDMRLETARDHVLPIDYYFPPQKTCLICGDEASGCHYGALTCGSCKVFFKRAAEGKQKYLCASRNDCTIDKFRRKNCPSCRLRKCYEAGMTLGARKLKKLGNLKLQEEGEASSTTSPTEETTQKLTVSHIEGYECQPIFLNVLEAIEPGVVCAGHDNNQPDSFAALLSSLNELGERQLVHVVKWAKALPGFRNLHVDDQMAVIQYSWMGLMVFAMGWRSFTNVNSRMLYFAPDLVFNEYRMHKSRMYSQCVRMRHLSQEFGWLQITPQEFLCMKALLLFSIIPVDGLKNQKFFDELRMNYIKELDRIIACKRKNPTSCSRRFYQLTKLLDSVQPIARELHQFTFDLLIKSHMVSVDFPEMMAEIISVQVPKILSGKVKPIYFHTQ

In the case of `CC(C)(N)C#N`, the outcome (in test [1]; in [4]; in test [8]; in test [14]; with Aromatase (Homo sapiens)) was inactive. Besides, the Potency result in test [2], in [3], in test [5], in [6], in [7] and in test [9] was “inactive” each time. The Potency entry in [10], in [11], in test [12], in [13] and in test [15] was “inactive” throughout.
Consider `COc1cccc(OC)c1C(=O)N[C@@H]1C(=O)N2[C@@H]1SC(C)(C)[C@@H]2C(=O)O`, for which the molecule was classed as inactive (in test [1]; in test [14]; in the test with Aromatase (Homo sapiens)). Moreover, the Potency result in [2], in test [16], in test [3], in test [5] and in test [10] was “inactive” in each case.
On to `O=C(c1ccccc1)C1(O)CCCCC1`, for which the molecule was classed as inactive (in [1]; in test [4]; in test [8]; in test [14]; in the test with Aromatase (Homo sapiens)). For the same molecule, the Potency entry in test [2], in [16], in test [5], in [6], in test [7] and in test [10] was “inactive” throughout. The Potency entry in test [15] was “inactive”.
On to `Cc1cc(C)c(N=Nc2c(O)c(S(=O)(=O)O)cc3cc(S(=O)(=O)O)ccc23)cc1C`, for which the viability change, negative = cytotoxic is -0.62% [at 7.04 µM] in [1] and -1.15% [at 8.47 µM] in [5]. In addition, the activity change, negative = cytotoxicity was -7.67% [at 8.52 µM] in [2], 1.01% [at 8.55 µM] in test [3], -2% [at 7.04 µM] in [4] and -6.97% [at 8.47 µM] in test [14]. Further, the activity change, negative = cytotoxic in [6] was -15.7% [at 8.44 µM]. For the same molecule, the values for the activity, negative = inhibition (in [7]; in [9]; with Aromatase (Homo sapiens)) were -3.21% [at 8.44 µM], -5.6% [at 6.71 µM] and -5.99% [at 8.47 µM], respectively. Further, the activation is 0.237% [at 8.08 µM] in test [8], -3.26% [at 6.71 µM] in test [11] and 5.28% [at 8.47 µM] in test [12]. The activity, negative = cytotoxicity in test [10] was -15.7% [at 6.72 µM]. Moreover, the activity change, negative = inhibition in test [13] was -1.62% [at 8.47 µM].
Turning to `CCCCc1ccc2c(n1)[C@@H](c1ccc(OC)cc1C[C@H](C)C(=O)O)[C@H](C(=O)O)[C@H]2c1ccc2c(c1)OCO2`, the result (in test [1]; in test [4]; in test [8]; in [14]; with Aromatase (Homo sapiens)) was inactive. Moreover, the Potency entry in test [2], in [3], in test [5], in [6], in test [7] and in test [9] was “inactive” in each case. Besides, the Potency entry in test [10], in test [11], in test [12], in test [13] and in [15] was “inactive” each time.
Consider `CC(N)C12CC3CC(CC(C3)C1)C2` (stereo not given), for which the molecule was classed as inactive (in test [1]; in test [4]; in test [8]; in [14]; with Aromatase (Homo sapiens)). Moreover, the Potency result in test [2], in [3], in test [5], in test [6], in [7] and in [9] was “inactive” throughout. Also, the Potency entry in test [10], in test [11], in test [12], in test [13] and in [15] was “inactive” throughout.
For the molecule `CN(C)CCCN(C)CCCN(C)C`, the molecule was called inactive (in test [1]; in test [4]; in test [8]; in [14]; with Aromatase (Homo sapiens)). Moreover, the Potency entry in [2], in test [3], in test [5], in test [6], in [7] and in test [9] was “inactive” in each case. The Potency entry in [10], in test [11], in [13] and in test [15] was “inactive” each time.
As to `CO[C@@]1(NC(=O)CSC[C@@H](N)C(=O)O)C(=O)N2C(C(=O)O)=C(CSc3nnnn3C)CS[C@@H]21`, the outcome (in test [1]; in test [4]; in test [17]; in [8]; in the test with Aromatase (Homo sapiens)) was inactive. The Potency entry in test [2], in test [3], in test [18], in test [5], in test [6] and in test [7] was “inactive” throughout. For the same molecule, the Potency entry in test [9], in test [10], in [11], in [12], in [13] and in [15] was “inactive” throughout.
For `O=C(O)CC(C(=O)O)S(=O)(=O)O` (stereo not given), the call (in test [1]; in test [4]; in test [8]; in test [14]; in the test with Aromatase (Homo sapiens)) was inactive. Also, the values for the Potency in test [2] and in [16] were 68.6 µM (active) and 61.1 µM (active), respectively. Besides, the Potency result in test [5], in test [6], in test [7], in test [9], in test [10] and in test [11] was “inactive” in each case. Further, the Potency entry in [12] and in test [15] was “inactive” each time.
For `OCCCCCO`, the call (in [1]; in test [4]; in test [8]; in [14]; with Aromatase (Homo sapiens)) was inactive. In addition, the Potency entry in test [2], in [3], in test [5], in [6], in test [7] and in test [9] was “inactive” throughout. Moreover, the Potency entry in [10], in [11], in test [13] and in test [15] was “inactive” in each case. Further, the Potency in test [12] is 40.3 µM (active).
On to `C[C@H]1C[C@H]2[C@@H]3CCC4=CC(=O)C=C[C@]4(C)[C@H]3C(=O)C[C@]2(C)[C@@]1(O)C(=O)CO`, for which the call (in test [1]; in test [4]; in test [8]; in [14]; with Aromatase (Homo sapiens)) was inactive. The Potency entry in [2], in test [3], in [5], in test [6], in test [7] and in test [9] was “inactive” each time. For the same molecule, the Potency entry in [11], in [12] and in test [15] was “inactive” in each case.

Values taken from PubChem BioAssay (Tox21).
